SMILES strings stand for the structures. Inconclusive results are not listed. Entries that show only a call come without a potency. The source made the active and inactive calls. The call rests on the fitted dose curve.

Experimental findings from PubChem BioAssay (Tox21) are described below.

The assay in a line: p53 small molecule agonists, cell-based qHTS assay with rat liver microsomes (AID 1963578). The settings on record: HCT-116 p53RE-bla, beta-lactamase ratio, 16 h; series mostly up to 66 µM. The text has this:
U.S. Tox21 Program National Center for Advancing Translational Sciences [NCATS] Division of Preclinical Innovation [DPI] U.S. Environmental Protection Agency [EPA] National Institutes of Environmental Health Sciences [NIEHS] National Toxicology Program [NTP] U.S. Food and Drug Administration [FDA] Tox21 Assay Overview: p53, a tumor suppressor protein, is activated following cellular insult, including DNA damage and other cellular stresses. The activation of p53 regulates cell fate by inducing DNA repair, cell cycle arrest, apoptosis, or cellular senescence. The activation of p53, therefore, is a good indicator of DNA damage and other cellular stresses. […] The activation of the reporter gene under culture conditions can be detected by fluorescence intensity. This cell line was used to screen the Tox21 10K compound library in the condition of presence of rat liver microsomes and to identify agonists that activate the p53 signaling pathway after in vitro metabolic activation (Ooka et al., Archive of Toxicology 96:1975-1987, 2022).
Tox21 Assay Protocol Summary: The p53RE-bla cells were dispensed at 4,000cells/3ul/well in 1536-well black-clear bottom plates. After the assay plates were incubated at 37 C, 5% CO2 incubator for 5 hours, 23 nL of compounds dissolved in DMSO, positive controls or DMSO only was transferred to the assay plate. Following compound addition, 3 uL of rat liver microsomes (Molecular Toxicology, Boone, NC) at final concentration of 0.5 mg/mL and 1uL of Beta-Nicotinamide adenine dinucleotide 2-phosphate (NADPH) at final concentration of 0.5 mg/mL were transferred to the assay plate. The plates were incubated at 37 C for 16 hours. 1 uL of LiveBLAzer detection mixture was added to each well and the plates were incubated at room temperature in the dark for 2 h.
In general terms: qHTS replaces the single test concentration by a dilution series.
Regarding `O=[N+]([O-])c1ccc([As](=O)(O)O)cc1`, the Potency entry is “inactive”.
The same measure, in the same setting: the result for `Oc1ccccc1Cl` reads “inactive”; that for `C=C(C#N)CCC#N`, “inactive”.
For the compound `C/C(=N\NC(=O)Nc1cc(F)cc(F)c1)c1ncccc1C(=O)O`, the Potency entry is “inactive”.
The same measure, in the same setting: the result for `C[C@]12CCC(=O)C(O)=C1CC[C@@H]1[C@@H]2CC[C@]2(C)C(=O)CC[C@@H]12` reads “inactive”; that for `OC[P+](CO)(CO)CO`, “inactive”.
Same read-out and setting: the result for `CCN(CC)Cc1nccn1-c1ccc([N+](=O)[O-])cc1C(=O)c1ccccc1Cl` reads “inactive”; that for `CCNc1nc(NCC)nc(SC)n1`, “inactive”.
For the compound `CCCCC(CC)C(=O)Cl` (stereo not given), the Potency entry is “inactive”.
On the same count and under the same terms, next, `Nc1ccccc1C(=O)OCC(O)CO` (stereo not given): “inactive”; `c1ccc2c(c1)sc1ccccc12`: “inactive”.
The same measure, in the same setting: the result for `Cc1ccccc1O` reads “inactive”; that for `O=C(O)CC[N+](=O)[O-]`, “inactive”.
In the case of `ClC1C(Cl)C(Cl)C(Cl)C(Cl)C1Cl` (stereo not given), the Potency result is “inactive”.
Take `CC(=[OH+])/C=C(/C)[O-].CC(=[OH+])/C=C(\C)[O-].CC(=[OH+])/C=C(\C)[O-].[Al]`: the Potency result is “inactive”.
With `C=C(C)C(=O)OCC1CO1` (stereo not given), the Potency entry was “inactive”.
Consider `CCOP(=O)(OCC)OP(=O)(OCC)OCC`, for which the Potency result was “inactive”.
Still for that read-out and setting: the result for `CN(C)N` reads “inactive”; that for `CC(C)OC(=O)Nc1ccccc1`, “inactive”.
Same read-out and setting: next, `CC(C)(C)C(=O)CCl`: “inactive”.
On to `COc1ccc2c3c1O[C@H]1[C@H](O)CC[C@H]4[C@@H](C2)N(C)CC[C@@]341`, for which the Potency result was “inactive”.
The same measure, in the same setting: the result for `O=[N+]([O-])O[C@H]1CO[C@H]2[C@@H]1OC[C@H]2O[N+](=O)[O-]` reads “inactive”; that for `C=CC1CC=CCC1` (stereo not given), “inactive”; that for `CCC12COCN1COC2`, “inactive”.
Turning to `Nc1ccc(Cl)c(Cl)c1`, the Potency entry is “inactive”.
With `Nc1nc(N)nc(NC2CC2)n1`, the Potency result is “inactive”.
In the case of `CC(C)c1ccc(NC(=O)N(C)C)cc1`, the Potency entry is “inactive”.
For the compound `O=C(Cl)CCl`, the Potency entry was “inactive”.
Same read-out and setting: next, `OC(c1ccc(Cl)cc1)(c1cncnc1)c1ccccc1Cl` (stereo not given): “inactive”; `C=CCBr`: “inactive”.
As to `CCCCC(CC)COC(=O)c1c(Br)c(Br)c(Br)c(Br)c1C(=O)OCC(CC)CCCC` (stereo not given), the Potency entry was “inactive”.
For `O=C(O)C(Cl)Br` (stereo not given), the Potency result is “inactive”.
Still for that read-out and setting: the result for `Cl/C=C\CCl` reads “inactive”; that for `COS(=O)(=O)c1ccc(C)cc1`, “inactive”.
With `Oc1ccc(Cl)cc1`, the Potency entry was “inactive”.
For the compound `COC(=O)c1ccccc1C(=O)OC`, the Potency result is “inactive”.
For the compound `Cc1ccccc1[N+](=O)[O-]`, the Potency result is “inactive”.
As to `C=CCOC(N)=O`, the Potency entry is “inactive”.
On the same count and under the same terms, the result for `CC(C)OC(=S)S` reads “inactive”.
Consider `Brc1c(Br)c(Br)c(Br)c(Br)c1Br`, for which the activation was -3.05% [at 5.99 µM] (inactive).
